# Source: PubChem BioAssay AID1745849 (National Center for Advancing Translational Sciences (NCATS), 2022)
# Screen size: about 2,100 compounds; about 320 (15%) were called active. Inconclusive results (about 52%) are left out. The list shows a part of the results. Values without a mark were called inactive. Calls follow the shape of the dose curve; as a rule, active = well fitted cell-killing curve with a large enough effect; inconclusive = small, poorly fitted or top-dose-only effect, or effect the other way; inactive = flat fitted curve, though single readings scatter.
# Assay: Viability Counterscreen for CMV-Luciferase Assay of Inhibitors of ATXN expression; also: nearly all actives have a fitted effect of over 55% in size
# Conditions: HEK-293 CMV-luciferase cells viability, protease fluorescence, 24 h; activity change, negative = cytotoxicity: at the top concentration
# Text: PI: Daniel Scoles Ph.D. University of Utah School of Medicine, Salt Lake City, Utah MLPCN Grant: NS073009 Spinocerebellar ataxia type 2 (SCA2) is a multisystem neurodegenerative disease caused by a dominantly acting mutation leading to expansion of a polyQ domain in the ataxin-2 protein (ATXN2). SCA2 patients develop progressive ataxia and later lose function in other neuronal systems. Prominent parkinsonian signs develop in some patients. Like many neurodegenerative disorders, no symptomatic or disease-modifying treatments are known. The primary objective of the proposed research is to identify compounds inhibiting ATXN2 expression and to test them for efficacy in SCA2 mouse models. We have developed a cell-based assay paired with an in vivo mouse model using identical luciferase expression constructs. This approach takes advantage of an ATXN2-luciferase transgene, with the luciferase gene flanked by the upstream and downstream portions of the ATXN2 gene. Here we describe a 5-7 dose quantitative high thoroughput screen (qHTS) for compounds lowering ATXN2 expression. We screened the NIH Molecular Libraries Small Molecule Repository (MLSMR) and NCGC's mechanistically annotated (MIPE) and drug repurposing (NPC) collections of compounds for lowering expression of an ATXN2-luciferase reporter in HEK-293 cells. The assay is a multiplexed cell viability assay to ensure target reduction in the absence of cytotoxicity. Secondary qHTS assays included a CMV-luciferase reporter expressed in HEK-293 cells as well as a biochemical assay using recombinant luciferase to detect inhibitors of the reporter enzyme. Compounds that inhibit ATXN2 expression but is not cytotoxic were selected for confirmatory and secondary screens.
# PROTOCOL TABLE (as described by Inglese J, Shamu CE and Guy RK. 2007) SEQUENCE No. (e.g., 1, 2, 3, etc.); […] (e.g., Cells, Incubation, Reagent, etc.); VALUE; DESCRIPTION. 1; Cells; 4 uL; white, solid bottom, 1536-well Greiner assay plate. 2; Incubation; 2 hr; 37 degree C in 5% humidified CO2. 3; Compounds; 23 nL; Kalypsis pintool (Wako USA) equipped with a 1536-well pin head. 4; Incubation; 24 hr; 37 degree C in 5% humidfified CO2. 5; Reagent; 1 uL; Gly-Phe-7-Amino-4-trifluoromethylcoumarin. 6; Incubation; 30 min; 37 degree C in 5% humidfified CO2. 7; Detection; Fluorescence; Viewlux plate reader (PerkinElmer). 8; Reagent; 3 uL; SteadyGlo luciferase solution (Promega). 9; Incubation; 5 min; room temperature. 10; Detection; Luminescence; ViewLux plate reader (PerkinElmer). NOTES (numbers refer to Sequence numbers above) 1. HEK-293 cells expressing CMV-luciferase reporter (designated as SC cells) were suspended in phenol-red free DMEM and dispensed in assay plates using a Multidrop Combi dispenser (Thermo Fisher Scientific). 2. Assay plates were incubated. Evaporation was prevented by covering assay plates with metal lids containing holes to allow gas diffusion. 3. Compounds were added in a dose response manner with the final concentrations of 57, 11.4, 2.28, 0.46, 0.091, 0.018, 0.0037 uM. Vehicle-only plates, with DMSO being pin-transferred to columns 5-48, were inserted uniformly at the beginning and the end of each library to monitor and record any shifts in assay performance. 5. 125 uM Gly-Phe-7-Amino-4-trifluoromethylcoumarin (MP Biomedicals) working concentration was used at a final concentration of 25 uM. 7. To assess cell viability; the assay plates were read using the ViewLux high-throughput CCD imager (PerkinElmer), wherein single end-point fluorescence measurement was acquired (excitation 405/10; emission 540/25 nm). 8. Detection reagent SteadyGlo Luciferase (Promega) was added to the assay plate. 10. Luminescence is then measured on the ViewLux imager equipped with a clear emission filter using a 2 sec exposure. […]
# % is scaled to controls: 0 for no effect and ±100 for the full control effect; potency is read from the fitted curve at half-maximal effect.
SMILES,"activity change, negative = cytotoxicity",Potency
Cc1cc(C)c(S(=O)(=O)/N=C2\C=C(Nc3ccc(C(=O)O)cc3)C(=O)c3ccccc32)c(C)c1,,2 µM (active)
Cc1ccc(Cc2cnc(N3C(=N)SC(C)C3=O)s2)cc1 (stereo not drawn),-1.76%,
CN(C)CCCN(C(=O)c1ccc(S(=O)(=O)N2CCCCCC2)cc1)c1nc2ccc(Br)cc2s1,-15.8%,
COC(=O)c1c(C)oc2ccc(N(C(=O)c3ccncc3)S(=O)(=O)c3ccc(C)cc3C)cc12,-27.7%,
CC1(C)Cc2ccccc2C2=NNC(=O)C2=N1,,25.1 µM (active)
CCn1c2ccccc2c2cc(NC(=O)COC(=O)c3cc(S(=O)(=O)N4CCCCC4)ccc3Cl)ccc21,12.4%,
CN(CC(=O)Nc1ccc(Cl)c(C(F)(F)F)c1)C(=O)c1cccnc1Sc1ccccc1,11.2% [at 57.5 µM],
Cc1cccc(N2CCN(S(=O)(=O)c3ccc4c(c3)C(C)(C)C(=O)N4C)CC2)c1C,6.54% [at 57.5 µM],
CC(C)(C)c1ccc(CC(=O)N2CCC2(C)C(=O)Nc2cnc3ccccc3c2)cc1 (stereo not drawn),-1.12%,
O=C(Nc1cccc2ccccc12)OC1C=CS(=O)(=O)C1 (stereo not drawn),-14.6%,
Cc1cc(C)c2c(c1)/C(=C/C(=O)c1ccc(Br)s1)C(=O)N2,,3.16 µM (active)
CCn1ccnc1CN1CCCC(C(=O)c2ccc3cc(OC)ccc3c2)C1 (stereo not drawn),4.36%,
N#CCc1nc2ccccc2c(=O)[nH]1,4.06% [at 57.5 µM],
Cc1ccccc1C(=O)/C(C#N)=N/Nc1c(C)n(C)n(-c2ccccc2)c1=O,,10 µM (active)
COc1ccccc1C(=O)NNC(=O)c1nn(Cc2ccccc2)c(=O)c2ccccc12,,22.4 µM (active)
CC[C@H]1CN2CCc3cc(OC)c(OC)cc3C2C[C@@H]1C[C@H]1NCCc2cc(OC)c(OC)cc21 (stereo partly drawn),,0.316 µM (active)
O=C(Oc1c(CN2CCOCC2)cc(Cl)c2cccnc12)c1cccs1,6.23% [at 57.5 µM],
CCCc1cnc(NCCNCC(O)COc2ccc(Cl)c(Cl)c2)nc1 (stereo not drawn),,28.2 µM (active)
Cc1ccc(F)cc1-c1cc2nc(NCCCN(C)C)n(C)c(=O)c2s1,-13.1% [at 57.5 µM],
CN(C)CCCNc1nc2cc(-c3cccc(Cl)c3)sc2c(=O)n1C,-16.2% [at 57.5 µM],
Cc1nc2ccccc2n1-c1nc(-c2ccco2)cc(C(F)(F)F)n1,,10 µM (active)

SMILES,"activity change, negative = cytotoxicity",Potency
Cc1sc2nc(CN3CCCC3)nc(N3CCC(C(N)=O)CC3)c2c1C,-6.87% [at 57.5 µM],
Cc1cc(C)c2c(CC(=O)Nc3ccc(Cl)cn3)coc2c1,-3.79%,
O=C(Nc1ccc(Cc2ccncc2)cc1)c1ccc(S(=O)(=O)N2CCCC2)cc1,-23.7% [at 57.5 µM],
NC(N)=N/N=C/c1ccc2cccc(OCc3ccccc3)c2n1,,14.1 µM (active)
CCN(CC)S(=O)(=O)c1ccc(C(=O)Nc2ccc(Cc3ccncc3)cc2)cc1,3.95% [at 57.5 µM],
CN(C)CCC(c1ccc(Br)cc1)c1ccccn1 (stereo not drawn),-13.2% [at 57.5 µM],
O=C(Nc1ccc(Cl)cc1)Nc1nc(-c2sccc2Br)cs1,,10 µM (active)
CC(C)c1cccc(C(C)C)c1Nc1cn[nH]c1,-15.4%,
CC(C)(C)OC(=O)N1CCC(c2c(C(=O)NCC3CCN(C4CCCC4)C3)cnn2-c2cccc(Cl)c2)CC1 (stereo not drawn),-29.1%,
CCOC(=O)N1CCN(c2ccnc3cc(Cl)ccc23)CC1,13.1%,
CCn1c2ccccc2c2cc(NC(=O)COC(=O)C3CCC(=O)N3)ccc21 (stereo not drawn),-17.1% [at 57.5 µM],
CCc1ccc(N(CC)C(=O)c2ccc3c(Cl)c4c(nc3c2)CCC4)cc1,-27.5%,
Cc1ccc(CN(C)C(=O)CN2C(=O)NC(c3ccccc3)(c3ccccc3)C2=O)c(C)c1,-27.6%,
Cc1ccsc1/C=C/C1=Cc2c(sc(NC(=O)CSc3n[nH]c(N)n3)c2C#N)C(C)(C)C1,2.76% [at 57.5 µM],
O=c1c2ccc(Cl)cc2nc(-c2cccc(C(F)(F)F)c2)n1O,,10 µM (active)
CCOC(=O)c1ccc(NC(=O)c2nc[nH]c2C(=O)N[C@H](C)c2ccccc2)cc1,10.5%,
CC(C)C(=O)Nc1ccc(C(=O)N/N=C/c2cc(Br)cc(Br)c2O)cc1,17.3% [at 57.5 µM],
Cc1c(N/N=C(\C#N)C(=O)c2ccc(Cl)cc2)c(=O)n(-c2ccccc2)n1C,,2.51 µM (active)
O=C(Nc1nonc1-c1ccc(Cl)cc1)c1ccccc1,-28.7% [at 57.5 µM],
C/[N+]([O-])=C\c1cccc(OCCN2CCN(c3ncc(C(F)(F)F)cc3Cl)CC2)c1,6.84%,
NC(=O)CC(NC(=O)Cc1ccc(Br)cc1)c1ccc(NC2CCCC2)c([N+](=O)[O-])c1 (stereo not drawn),,3.16 µM (active)

SMILES,"activity change, negative = cytotoxicity",Potency
CCCc1cc(NCc2ccccn2)n2nc(C)c(-c3ccccc3)c2n1,-18.3%,
Cn1c(CO)cnc1S(=O)(=O)Cc1ccc([N+](=O)[O-])cc1,-1.7% [at 57.5 µM],
Cc1c(C(=O)NCc2ccc(C(F)(F)F)cc2)sc(=O)n1Cc1cccc(F)c1,12% [at 57.5 µM],
Cn1c(CCc2nc3ccccc3[nH]2)nnc1SCC#N,15.7% [at 57.5 µM],
Cc1cc(C)cc(NC(=O)CCC(=O)Nc2cc(C)on2)c1,16.8%,
Cc1ccc2nc(NC(=O)CSCC(=O)OCC(=O)c3ccc(Br)cc3)sc2c1,16.3% [at 57.5 µM],
Cc1ccc(-c2ccc(/C=N/c3ncn[nH]3)o2)cc1Cl,-27.7%,
CCc1cc2c(=O)c(-c3cnn(-c4ccccc4)c3)coc2c(CN2CCOCC2)c1O,-15.4%,
CCN(CC)CCC(c1ccc2c(c1)OCO2)c1c(OC)cc(OC)c2c(-c3ccccc3)cc(=O)oc12 (stereo not drawn),,17.8 µM (active)
COc1ccc(CNC(=O)Nc2nc(C(N)Cc3ccc(Cl)cc3)cs2)cc1 (stereo not drawn),,22.4 µM (active)
Cn1nnnc1Sc1ncnc2scc(-c3cccs3)c12,,8.91 µM (active)
CCC(CC)C(=O)c1c[nH]c(C(=O)NCc2ccccn2)c1,3.69% [at 57.5 µM],
COc1ccc(C)cc1Nc1nc(N)c2cc(OC)c(OC)cc2n1,-4.73%,
COc1ccc(CC(=O)Nc2nc(-c3ccc(OC)c(OC)c3)cs2)cc1OC,-25.3%,
O=C(N/N=C/c1ccccc1O)/C(=C/c1ccccc1)CCO,-7.96%,
Cc1cc(C)c(C)c(OC(=O)c2sc(Cl)nc2C)c1,,20 µM (active)
CO[C@@]12[C@@H]3N[C@@H]3CN1C1=C(C(=O)C(N)=C(C)C1=O)[C@@H]2COC(N)=O,22.6%,
O=c1cc(-c2c(F)c(F)c(F)c(F)c2F)oc2ccccc12,-23.6%,
O=C(NC(=S)N1CCN(c2ccc(F)cc2)CC1)c1cccs1,-10.7%,
Cc1cccc(/C=N/NC(=O)c2c(-c3ccccc3)noc2C)c1O,-27.5%,
Cc1sc2cc3c(c(C(=O)c4ccccc4)[n+]2c1C)-c1cccc2cccc-3c12,,10 µM (active)
